High-throughput results from PubChem BioAssay.
This is a sample that favours compounds with a hit; in the whole collection about 9.9% have one here.
KB-V1 MDR tox = qHTS assay for MDR1-selective chemotherapeutics: Primary screen using the drug-selected MDR subline cells KB-V1. Potency, µM (doses to about 46.1 µM), usual class: cytotoxic. KB-V1 MDR cells viability, CellTiter-Glo, 72 h. 400,000 tested, 3.4% active; also: nearly all actives have a fitted effect of over 60% in size
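qHTS viability screen in drug-selected KB-V1 MDR cells: 72 h compound treatment at 37 degrees C, ATP luminescence end point.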
MCF10A rerep = A quantitative high throughput screen for small molecules that induce DNA re-replication in MCF 10a normal breast cells; MCF 10A DNA re-replication, Hoechst nuclear intensity, 48 h; Potency, µM (top dose mostly 46.1 µM), most hits filed as activators; 350,000 tested, 2.9% active; also: nearly all actives have a fitted effect of over 50% in size
IL1B secr inh = qHTS for Inhibitors of Inflammasome Signaling: IL-1-beta AlphaLISA Primary Screen | AID 743279, 2014 | THP-1 LPS/ATP IL-1B secretion, AlphaLISA, 16 h; hits give low values | activity change, % at 57.5 µM | 360,000 tested, 4.7% active; in the data active = activity change below about -50%; inconclusive = mostly about -30% to -49%
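THP-1 cells pretreated 1 hr with compounds (up to 57.5 uM final), then stimulated with LPS (250 ng/mL final) plus ATP (1.25 mM final); secreted IL-1B measured by AlphaLISA after 16 hr, decreased signal indicating inhibition.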
KB-3-1 cytotox = qHTS assay for MDR1-selective chemotherapeutics: Primary screen using the parental adenocarcinoma cell KB-3-1; KB-3-1 viability, CellTiter-Glo ATP luminescence, 72 h; Potency, µM (top dose mostly 46.1 µM), usual class: cytotoxic; 400,000 tested, 1.4% active; also: nearly all actives have a fitted effect of over 60% in size
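Screening of KB-3-1 cells (DMEM, 10% FBS, phenol-red free) ran from lowest to highest compound concentration; after 72 h at 37 °C viability was read luminescently and curves fitted.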
SW480 rereplic = A quantitative high throughput screen for small molecules that induce DNA re-replication in SW480 colon adenocarcinoma cells; SW480 DNA re-replication, Hoechst DNA content imaging, 48 h; Potency, µM (doses to about 46.1 µM), most hits filed as activators; 340,000 tested, 1.8% active; AID 624297, 2012; also: nearly all actives have a fitted effect of over 55% in size
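SW480 cells exposed to compounds for 48 hr at 37 C, 5% CO2, then Hoechst-stained 40 min. Nuclear DNA content imaged by fluorescence scanning (405 nm excitation, 500-530 nm emission); re-replication scored as increased high-intensity nuclei.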
Large screens that a line does not name were inactive; ! = not active in a repeat. Unless noted, calls follow the shape of the dose curve; as a rule, active = well fitted curve in the direction sought with a large enough effect; inconclusive = small, poorly fitted or top-dose-only effect, or another doubt; inactive = no such curve, though single readings can be large; an effect the other way counts as inactive or inconclusive.

Cc1nn(C)c(C(=O)Sc2cccc(Cl)c2)c1[N+](=O)[O-]	MCF10A rerep 18µM, SW480 rereplic inconclusive
CCN1CCN(C(=O)CN(c2ccc(F)cc2)S(=O)(=O)c2ccc(OC)c(OC)c2)CC1	KB-V1 MDR tox inconclusive
CN1CCN(S(=O)(=O)c2ccc(NC(=O)c3ccc(Br)o3)cc2)CC1	KB-V1 MDR tox 9.2µM
CS(=O)(=O)c1ccc(Sc2nc3ccccc3[nH]2)c([N+](=O)[O-])c1	IL1B secr inh inconclusive, KB-3-1 cytotox inconclusive
CC1CCN(C(=O)CCN2C(=O)/C(=C/c3cccs3)SC2=S)CC1	KB-V1 MDR tox inconclusive, MCF10A rerep 23µM, KB-3-1 cytotox inconclusive, SW480 rereplic 5.8µM
CC1(C)COC(/C=C/c2cccc([N+](=O)[O-])c2)=N1	MCF10A rerep 14µM, IL1B secr inh -107, KB-3-1 cytotox inconclusive, SW480 rereplic inconclusive
CCOC(=O)C1=CCN(S(C)(=O)=O)C1c1ccc(C)cc1 (stereo not drawn)	none (no result: MCF10A rerep, SW480 rereplic)
O=C(CCc1ccccn1)NC1CCCc2c1cnn2-c1ccc(F)cc1F (stereo not drawn)	KB-V1 MDR tox 21µM, KB-3-1 cytotox inconclusive
Cc1ccc(-c2nnc(OCc3cccnc3)c3ccccc23)cc1	KB-V1 MDR tox 16µM, IL1B secr inh -83
CCCC[C@@H]1Cc2[nH][nH]c(=O)c2[C@H](c2ccc(C(C)C)cc2)O1	IL1B secr inh -65 (no result: MCF10A rerep, SW480 rereplic)
COc1ccc(-c2ccc3c(c2)O[C@@H](CN(C)C(=O)c2ccccc2F)[C@@H](C)CN([C@@H](C)CO)S3(=O)=O)cc1	none (no result: MCF10A rerep, SW480 rereplic)
Cn1c(COc2ccccc2O)[n+](C)c2ccccc21	none
Cc1ccc2nc(NC(=O)CN(C)S(=O)(=O)c3ccc(Br)s3)sc2c1	KB-V1 MDR tox inconclusive, MCF10A rerep 23.1µM, KB-3-1 cytotox inconclusive, SW480 rereplic inconclusive
N#Cc1c(Nc2ccccc2Cl)s[nH]c1=O	KB-V1 MDR tox inconclusive, MCF10A rerep inconclusive, IL1B secr inh -59, SW480 rereplic inconclusive
O=C(NCc1ccco1)/C(=C/c1ccc(C(F)(F)F)cc1)c1nc2ccccc2[nH]1	MCF10A rerep 21µM, IL1B secr inh -73, KB-3-1 cytotox inconclusive, SW480 rereplic 21µM
COc1ccccc1NS(=O)(=O)c1cc(C(=O)N2CC(C)CC(C)C2)ccc1C (stereo not drawn)	KB-V1 MDR tox 2.31µM
C(=N\NC1=Nc2cccc3cccc1c23)/c1ccccn1	KB-V1 MDR tox inconclusive, MCF10A rerep inconclusive, KB-3-1 cytotox 23.1µM
CCN(CC)CC#CCC(OC)(c1ccccc1)c1ccccc1	none
NNC(=O)c1cc2sccc2s1	KB-V1 MDR tox inconclusive, MCF10A rerep 3.7µM, KB-3-1 cytotox inconclusive, SW480 rereplic 13µM
Cc1nc2sccn2c(=O)c1CCN1CCC(=C(c2ccccc2)c2ccc(F)cc2)CC1	MCF10A rerep 5.2µM (no result: KB-V1 MDR tox, IL1B secr inh, KB-3-1 cytotox)
CC(C)N(C(=O)CSc1nc2ccccc2c(=O)[nH]1)C(C)C	KB-V1 MDR tox inconclusive
N#C/C(=C\c1cccc([N+](=O)[O-])c1)c1nnc2n1CCCCC2	IL1B secr inh -91
Cc1ccc(Cc2nc(-c3ccncc3)no2)cc1	none
COc1cccc(-n2c(CN3CCN(c4cccc(C)c4)C(C)C3)nc3ccc([N+](=O)[O-])cc3c2=O)c1 (stereo not drawn)	none
COC(=O)C1CCN(C(=O)CN2C(=O)NC3(CCC(C)CC3)C2=O)CC1 (stereo not drawn)	none
O=[N+]([O-])c1cccc(N/N=C/c2cc([N+](=O)[O-])ccc2O)c1	MCF10A rerep inconclusive
C#CCOCCOCCOCCNc1nc(N2CCN(C(=O)CCCCCCCCCCNC(=O)[C@@H](CCSC)n3cc(CCO)nn3)CC2)nc(N2CCN(C(=O)CCCCCCCCCCNC(=O)[C@H]([C@@H](C)CC)n3cc(CCCCN=C(N)N)nn3)CC2)n1	KB-V1 MDR tox inconclusive, IL1B secr inh -104, KB-3-1 cytotox 16µM
COC(=O)c1ccc(Cn2nc(C)cc2C)cc1	none
CC(C)(C)C(=O)N1CCN(c2ccc(NC(=O)c3ccc([N+](=O)[O-])o3)cc2)CC1	KB-V1 MDR tox inconclusive, MCF10A rerep 1.8µM, IL1B secr inh -96, KB-3-1 cytotox inconclusive, SW480 rereplic 1.8µM
Cc1ccc2c(c1)Sc1c(ccc3ccccc13)N2	MCF10A rerep inconclusive
COc1ccccc1CCn1cnc2c3cc(C)ccc3n(C)c2c1=O	KB-V1 MDR tox inconclusive
OC(c1cc(C(F)(F)F)nc2c(Cl)cc(Cl)cc12)C1CCCCN1 (stereo not drawn)	KB-V1 MDR tox inconclusive, MCF10A rerep inconclusive, IL1B secr inh -89, KB-3-1 cytotox inconclusive, SW480 rereplic inconclusive
COc1cccc(NC(=O)CSc2nnc3c(n2)[nH]c2ccc(C)cc23)c1	MCF10A rerep inconclusive, SW480 rereplic inconclusive
Clc1ccccc1/C=N/NC1=Nc2cccc3cccc1c23	MCF10A rerep inconclusive, SW480 rereplic inconclusive
Cc1ccc(Cl)cc1-c1cc(C(=O)NCc2ccccc2)[nH]n1	none (no result: MCF10A rerep, IL1B secr inh, SW480 rereplic)
CC(C)(C)C1CCC(CN2CCC(CN3C(=O)C(=O)NC[C@@H]3Cc3ccccc3)CC2)CC1 (stereo partly drawn)	IL1B secr inh -56, SW480 rereplic inconclusive
NCc1csc(Nc2cc(Oc3ccccc3)ncn2)n1	none (no result: MCF10A rerep, SW480 rereplic)
Cc1cc(C)cc(S(=O)(=O)c2cnc3ccccc3n2)c1	MCF10A rerep inconclusive, IL1B secr inh -99, SW480 rereplic inconclusive
COc1cccc(C(=O)NNC(=S)NC2CCCCC2)c1	KB-V1 MDR tox 23.1µM
Nc1ccc(C(=O)N2CCCC2)cc1CS(=O)(=O)c1ccc(Cl)cc1	none
COc1ccc(NC(=S)Nc2ccc(C)c(Cl)c2)cc1OC	MCF10A rerep inconclusive
Cc1cc(NC(=O)c2sccc2C)n(-c2nc3ccccc3[nH]2)n1	KB-V1 MDR tox inconclusive, MCF10A rerep inconclusive, IL1B secr inh -82, KB-3-1 cytotox inconclusive
O=C1NC[C@H](Cc2ccc(O)cc2)N(C[C@@H]2CCCN2C[C@H](Cc2ccccc2)N2C[C@H](Cc3ccccc3)N(CC3CCCCCC3)C(=O)C2=O)C1=O	none (no result: MCF10A rerep, SW480 rereplic)
NS(=O)(=O)c1cccc(NC(=O)c2cc(=O)c3ccccc3o2)c1	none
CCOc1ccc(S(=O)(=O)Nc2ccccc2C(=O)N2CCOCC2)cc1	none
CCCCOCCCNC(=O)CN1C(=O)c2ccccc2C1=O	MCF10A rerep 3.7µM
O=C(CSc1nnc(SCc2cccc3ccccc23)s1)c1ccc2c(c1)OCO2	KB-V1 MDR tox 18µM
Cc1ccc(-c2nc3c4ccccc4ccn3c2CN2CCCCC2)cc1	MCF10A rerep inconclusive
CC1CCc2[nH]c3ccc(C(=O)NCC4CCCO4)cc3c2C1 (stereo not drawn)	IL1B secr inh -51, SW480 rereplic inconclusive
CCN(CC)c1ccc(C(=O)NCc2ccc3c(c2)CCN3C(=O)c2ccc(F)cc2)cc1	KB-V1 MDR tox inconclusive, KB-3-1 cytotox 14.6µM (no result: MCF10A rerep, IL1B secr inh, SW480 rereplic)
CN(C)c1ccc(-c2nn3c(-c4ccccc4Cl)nnc3s2)cc1	KB-V1 MDR tox 1.2µM, MCF10A rerep inconclusive, KB-3-1 cytotox 0.58µM, SW480 rereplic 1µM
COc1ccc(C(N)c2csc(Nc3cc(Oc4ccccc4)ncn3)n2)cc1 (stereo not drawn)	IL1B secr inh -85 (no result: MCF10A rerep, SW480 rereplic)
